# Measured values reported in the supplement of paper PMC11732987, “Enantioselective OTUD7B fragment discovery through chemoproteomics screening and high-throughput optimisation” (Communications Chemistry, 2025).
# Values without a mark were called inactive.
# How the values were obtained:
# Experiment in all cases: log2 ratio of Biotin-Ahx-Ub-VS probe labelling (fragment/DMSO); higher = less target engagement (more negative = stronger competition), active = hit call of the paper (q ≤ 0.05, log2 ratio ≤ -1)
# Conditions in all cases: compound concentration: 200 uM; treatment time: 3 h
# OTUD6B = target: T1, OTUD6B (UniProt Q8N6M0)
# T1 sequence (whole entry): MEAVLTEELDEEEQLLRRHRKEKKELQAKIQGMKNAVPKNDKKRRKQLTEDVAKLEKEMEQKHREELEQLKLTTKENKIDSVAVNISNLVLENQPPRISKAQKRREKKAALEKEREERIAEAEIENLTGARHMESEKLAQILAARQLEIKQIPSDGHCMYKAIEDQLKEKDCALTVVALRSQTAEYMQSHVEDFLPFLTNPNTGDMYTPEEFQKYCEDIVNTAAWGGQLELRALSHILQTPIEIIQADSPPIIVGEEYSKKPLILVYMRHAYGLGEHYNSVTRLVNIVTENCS
# How it was run: (§1)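 HEK293T lysate (495 µg per sample, in Tris/CHAPS/IGEPAL buffer with protease inhibitors) was exposed in triplicate for 3 h to fragment at 200 µM or to vehicle, then to Biotin-Ahx-Ub-VS at 0.5 µM final for 1 h. Labelled DUBs were enriched on NeutrAvidin, digested with LysC and trypsin, and analysed by diaPASEF LC-MS/MS. Spectronaut label-free quantities were normalised to the global median, and values are average log2 ratios of fragment over vehicle from an unpaired t-test. Only proteins with ≥2 unique peptides were used.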
# OTUD7B = target: T2, OTUD7B (UniProt Q6GQQ9)
# T2 sequence (whole entry): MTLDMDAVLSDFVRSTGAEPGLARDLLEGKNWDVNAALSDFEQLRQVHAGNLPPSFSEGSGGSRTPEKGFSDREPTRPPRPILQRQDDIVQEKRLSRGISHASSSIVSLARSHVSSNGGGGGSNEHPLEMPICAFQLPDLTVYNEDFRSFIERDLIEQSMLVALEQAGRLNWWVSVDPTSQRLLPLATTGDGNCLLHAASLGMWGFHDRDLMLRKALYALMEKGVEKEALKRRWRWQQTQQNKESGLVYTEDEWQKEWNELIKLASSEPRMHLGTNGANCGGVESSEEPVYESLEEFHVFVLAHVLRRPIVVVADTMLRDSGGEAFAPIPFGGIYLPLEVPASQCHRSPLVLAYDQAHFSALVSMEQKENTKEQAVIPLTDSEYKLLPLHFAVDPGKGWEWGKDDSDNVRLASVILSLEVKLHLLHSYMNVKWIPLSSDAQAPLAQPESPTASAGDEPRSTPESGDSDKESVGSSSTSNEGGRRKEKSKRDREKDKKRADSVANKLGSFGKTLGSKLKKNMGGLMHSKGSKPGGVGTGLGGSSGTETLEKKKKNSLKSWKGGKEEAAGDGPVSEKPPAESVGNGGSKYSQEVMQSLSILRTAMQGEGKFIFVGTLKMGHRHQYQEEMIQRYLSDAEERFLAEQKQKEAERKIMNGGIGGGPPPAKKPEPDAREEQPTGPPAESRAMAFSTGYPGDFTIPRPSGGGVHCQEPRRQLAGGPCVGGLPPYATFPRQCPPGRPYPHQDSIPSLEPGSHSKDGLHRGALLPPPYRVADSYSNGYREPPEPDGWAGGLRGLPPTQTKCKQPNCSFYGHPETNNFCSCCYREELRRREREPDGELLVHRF
# How it was run: as §1
# PRPF8 = PRPF8 (UniProt Q6P2Q9)
# How it was run: as §1
# PSMD7 = target: T3, PSMD7 (UniProt P51665)
# T3 sequence (whole entry): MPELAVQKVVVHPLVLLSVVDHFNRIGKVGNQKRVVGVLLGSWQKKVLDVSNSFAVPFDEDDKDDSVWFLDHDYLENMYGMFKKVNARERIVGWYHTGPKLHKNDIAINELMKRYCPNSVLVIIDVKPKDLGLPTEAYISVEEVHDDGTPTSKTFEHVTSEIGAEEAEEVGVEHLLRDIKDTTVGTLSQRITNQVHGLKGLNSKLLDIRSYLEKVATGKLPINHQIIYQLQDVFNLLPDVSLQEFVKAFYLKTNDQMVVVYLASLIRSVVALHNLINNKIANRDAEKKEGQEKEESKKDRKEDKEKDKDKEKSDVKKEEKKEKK
# How it was run: as §1
# UCHL1 = UCHL1 (UniProt P09936)
# Sequence of UCHL1 (P09936 whole entry, looked up): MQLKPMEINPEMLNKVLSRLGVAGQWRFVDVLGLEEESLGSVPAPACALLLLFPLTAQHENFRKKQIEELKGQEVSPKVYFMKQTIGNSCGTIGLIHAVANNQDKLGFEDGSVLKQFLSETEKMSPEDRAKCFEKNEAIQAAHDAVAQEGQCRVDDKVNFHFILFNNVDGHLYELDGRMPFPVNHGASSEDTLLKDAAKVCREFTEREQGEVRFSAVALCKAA
# How it was run: as §1
# UCHL3 = target: T4, UCHL3 (UniProt P15374)
# T4 sequence (whole entry): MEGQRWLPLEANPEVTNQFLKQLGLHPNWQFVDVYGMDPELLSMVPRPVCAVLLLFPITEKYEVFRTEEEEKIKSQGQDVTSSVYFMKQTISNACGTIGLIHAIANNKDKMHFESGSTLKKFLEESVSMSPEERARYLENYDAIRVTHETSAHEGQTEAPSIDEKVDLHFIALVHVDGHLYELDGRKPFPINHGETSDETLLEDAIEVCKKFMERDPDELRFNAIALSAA
# How it was run: as §1
# UCHL5 = target: T5, UCHL5 (UniProt Q9Y5K5)
# T5 sequence (whole entry): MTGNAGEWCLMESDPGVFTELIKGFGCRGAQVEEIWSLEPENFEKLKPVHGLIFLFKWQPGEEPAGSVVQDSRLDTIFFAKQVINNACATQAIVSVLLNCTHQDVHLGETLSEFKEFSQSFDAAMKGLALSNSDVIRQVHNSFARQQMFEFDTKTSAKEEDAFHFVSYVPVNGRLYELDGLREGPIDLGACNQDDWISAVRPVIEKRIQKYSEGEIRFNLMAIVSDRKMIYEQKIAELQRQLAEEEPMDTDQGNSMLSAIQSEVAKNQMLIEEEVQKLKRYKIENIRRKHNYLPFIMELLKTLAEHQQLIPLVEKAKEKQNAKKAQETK
# How it was run: as §1
# USP10 = USP10 (UniProt Q14694)
# Sequence of USP10 (Q14694 whole entry): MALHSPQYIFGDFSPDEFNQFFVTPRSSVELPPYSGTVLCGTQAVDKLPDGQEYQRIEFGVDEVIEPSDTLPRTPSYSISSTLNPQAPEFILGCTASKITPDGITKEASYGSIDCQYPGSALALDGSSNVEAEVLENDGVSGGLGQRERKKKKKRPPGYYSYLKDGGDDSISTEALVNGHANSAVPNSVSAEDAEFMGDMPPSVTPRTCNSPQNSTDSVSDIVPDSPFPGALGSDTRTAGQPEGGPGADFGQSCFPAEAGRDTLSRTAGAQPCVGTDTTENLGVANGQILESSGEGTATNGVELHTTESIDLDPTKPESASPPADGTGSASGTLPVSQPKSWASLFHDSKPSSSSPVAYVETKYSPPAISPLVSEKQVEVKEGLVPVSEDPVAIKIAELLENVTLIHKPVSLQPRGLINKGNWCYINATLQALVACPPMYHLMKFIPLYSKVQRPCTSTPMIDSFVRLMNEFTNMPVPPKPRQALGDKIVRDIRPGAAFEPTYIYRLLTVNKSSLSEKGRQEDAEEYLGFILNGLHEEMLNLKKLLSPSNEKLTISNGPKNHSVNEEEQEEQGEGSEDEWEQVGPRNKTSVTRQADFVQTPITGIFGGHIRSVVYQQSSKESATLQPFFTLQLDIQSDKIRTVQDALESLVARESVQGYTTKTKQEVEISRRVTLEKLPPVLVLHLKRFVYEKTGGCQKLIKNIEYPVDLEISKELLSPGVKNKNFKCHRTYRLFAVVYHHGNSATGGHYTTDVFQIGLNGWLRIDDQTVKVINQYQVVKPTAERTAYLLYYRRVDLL
# How it was run: as §1
# USP15 = target: T6, USP15 (UniProt Q9Y4E8)
# T6 sequence (whole entry): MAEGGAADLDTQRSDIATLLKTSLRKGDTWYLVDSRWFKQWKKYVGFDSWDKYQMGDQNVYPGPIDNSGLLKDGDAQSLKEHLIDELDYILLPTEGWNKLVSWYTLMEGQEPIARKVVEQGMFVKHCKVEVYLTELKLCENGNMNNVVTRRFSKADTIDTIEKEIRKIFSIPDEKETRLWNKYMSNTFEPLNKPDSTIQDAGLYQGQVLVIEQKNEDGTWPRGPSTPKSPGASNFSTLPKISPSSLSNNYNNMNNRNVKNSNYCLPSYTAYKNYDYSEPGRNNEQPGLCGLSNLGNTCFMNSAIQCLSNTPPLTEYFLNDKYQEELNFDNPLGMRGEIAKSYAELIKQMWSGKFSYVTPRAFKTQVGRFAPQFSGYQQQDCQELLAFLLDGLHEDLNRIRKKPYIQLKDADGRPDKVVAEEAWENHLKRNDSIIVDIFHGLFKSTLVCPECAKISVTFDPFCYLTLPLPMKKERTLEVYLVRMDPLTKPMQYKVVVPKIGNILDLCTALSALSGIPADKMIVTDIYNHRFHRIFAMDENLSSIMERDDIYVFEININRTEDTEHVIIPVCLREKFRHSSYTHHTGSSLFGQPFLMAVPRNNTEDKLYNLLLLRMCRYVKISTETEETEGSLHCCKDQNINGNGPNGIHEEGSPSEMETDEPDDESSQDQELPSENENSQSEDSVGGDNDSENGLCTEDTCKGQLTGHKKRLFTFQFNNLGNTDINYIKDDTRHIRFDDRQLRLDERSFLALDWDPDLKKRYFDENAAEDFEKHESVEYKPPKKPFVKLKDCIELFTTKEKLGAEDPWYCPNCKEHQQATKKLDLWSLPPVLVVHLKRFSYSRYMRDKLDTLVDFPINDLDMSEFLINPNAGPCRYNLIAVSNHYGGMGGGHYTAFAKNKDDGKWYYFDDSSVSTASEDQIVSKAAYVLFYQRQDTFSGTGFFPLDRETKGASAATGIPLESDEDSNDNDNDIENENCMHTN
# How it was run: as §1
# USP16 = USP16 (UniProt Q9Y5T5)
# Sequence of USP16 (Q9Y5T5 whole entry, looked up): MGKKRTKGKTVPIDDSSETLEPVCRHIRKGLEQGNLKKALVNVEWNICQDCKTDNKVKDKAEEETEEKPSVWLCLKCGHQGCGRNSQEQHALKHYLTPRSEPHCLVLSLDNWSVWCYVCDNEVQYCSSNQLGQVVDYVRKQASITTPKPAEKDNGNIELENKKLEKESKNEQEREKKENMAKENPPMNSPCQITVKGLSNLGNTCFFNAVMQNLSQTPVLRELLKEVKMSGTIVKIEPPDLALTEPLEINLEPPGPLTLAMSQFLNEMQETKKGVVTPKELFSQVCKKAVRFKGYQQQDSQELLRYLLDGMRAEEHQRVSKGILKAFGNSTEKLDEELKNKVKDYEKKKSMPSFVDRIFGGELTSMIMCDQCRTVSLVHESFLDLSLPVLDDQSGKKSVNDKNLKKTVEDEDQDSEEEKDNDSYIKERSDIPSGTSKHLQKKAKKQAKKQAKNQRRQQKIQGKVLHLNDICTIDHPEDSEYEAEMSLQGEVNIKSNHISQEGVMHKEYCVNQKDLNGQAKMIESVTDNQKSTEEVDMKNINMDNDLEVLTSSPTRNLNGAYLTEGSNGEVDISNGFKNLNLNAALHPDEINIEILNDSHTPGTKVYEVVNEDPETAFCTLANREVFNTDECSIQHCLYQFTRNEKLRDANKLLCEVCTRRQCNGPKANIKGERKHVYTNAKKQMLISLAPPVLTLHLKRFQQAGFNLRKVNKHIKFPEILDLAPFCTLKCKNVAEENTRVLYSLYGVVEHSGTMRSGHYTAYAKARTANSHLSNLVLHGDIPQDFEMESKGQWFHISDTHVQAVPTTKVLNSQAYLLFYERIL
# How it was run: as §1
structure (smiles),measurement,setting,value
O=C(CCl)Nc1cccc2ncccc12,log2 ratio of Biotin-Ahx-Ub-VS probe labelling,OTUD6B,-0.0779
same,log2 ratio of Biotin-Ahx-Ub-VS probe labelling,OTUD7B,-1 (active)
same,log2 ratio of Biotin-Ahx-Ub-VS probe labelling,PRPF8,-0.308
same,log2 ratio of Biotin-Ahx-Ub-VS probe labelling,PSMD7,-0.0733
same,log2 ratio of Biotin-Ahx-Ub-VS probe labelling,UCHL1,-1.25 (active)
same,log2 ratio of Biotin-Ahx-Ub-VS probe labelling,UCHL3,0.101
same,log2 ratio of Biotin-Ahx-Ub-VS probe labelling,UCHL5,-0.321
same,log2 ratio of Biotin-Ahx-Ub-VS probe labelling,USP10,0.0543
same,log2 ratio of Biotin-Ahx-Ub-VS probe labelling,USP15,-0.178
same,log2 ratio of Biotin-Ahx-Ub-VS probe labelling,USP16,0.52
